Source: PubChem BioAssay (EPA / NIEHS)
Activity calls are given as the source filed them. The calls were made as follows: active = hit-call score of the fitted dose curve at least 0.9, where 1 is the maximum; inactive = score below 0.9.

What was measured:
[1] = target: CCAAT/enhancer-binding protein beta (Homo sapiens) (UniProt P17676); assay: ATG_C_EBP_CIS: Attagene CIS-FACTORIAL HepG2 Assay for human CCAAT/Enhancer Binding Protein (C/EBP) beta (AID 2282927); conditions: HepG2 Attagene cis-factorial transcription factor reporter; actives raise or lower the signal
Chain of CCAAT/enhancer-binding protein beta (Homo sapiens) (P17676 whole entry, looked up, the tested form may be a part): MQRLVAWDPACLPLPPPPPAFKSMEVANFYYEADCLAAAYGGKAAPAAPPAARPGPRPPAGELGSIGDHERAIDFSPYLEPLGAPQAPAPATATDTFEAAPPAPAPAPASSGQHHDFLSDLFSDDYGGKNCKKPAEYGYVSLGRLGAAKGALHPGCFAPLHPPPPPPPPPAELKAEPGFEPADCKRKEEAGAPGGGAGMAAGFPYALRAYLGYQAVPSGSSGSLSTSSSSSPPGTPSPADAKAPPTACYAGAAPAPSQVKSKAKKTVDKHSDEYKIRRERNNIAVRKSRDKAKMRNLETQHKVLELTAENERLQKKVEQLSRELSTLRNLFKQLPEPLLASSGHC
Summary of the method: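 Chemical-treated HepG2 cells (24 h) bearing cis-regulated reporter constructs were processed for total RNA, then reverse transcription, PCR amplification, fluorescent primer extension and fragment analysis; gain- and loss-of-signal were fitted against DMSO.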

[2] = ATG_CMV_CIS: Attagene CIS-FACTORIAL HepG2 Assay for human CMV (Internal Marker) (AID 2282928); conditions: HepG2 CMV promoter reporter, transcription factor profiling; actives raise or lower the signal;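 also: endpoint acts as a background internal control marker rather than a target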
Summary of the method: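 Bidirectional fits against DMSO are applied to reporter mRNA, read by RT-PCR with capillary electrophoresis, from HepG2 cells exposed 24 h. The endpoint serves as an internal CMV background marker within the cis-factorial reporter panel.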

[3] = ATG_DR4_LXR_CIS: Attagene CIS-FACTORIAL HepG2 Assay for human Liver X Receptor (LXR), DR4 submotif (AID 2282929); conditions: HepG2 Attagene DR4 cis-reporter, mRNA transcription; actives raise or lower the signal
Summary of the method: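 Readout: reporter transcript fluorescence after RT-PCR and capillary electrophoresis, fitted bidirectionally against DMSO controls. Human HepG2 liver cells carried transiently transfected multiplexed reporter constructs; endogenous transcription factor activity measured 24 h post-dosing.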

[4] = target: Aryl hydrocarbon receptor (Homo sapiens) (UniProt P35869); assay: ATG_Ahr_CIS: Attagene CIS-FACTORIAL HepG2 Assay for human Aryl Hydrocarbon Receptor (Ahr) (AID 2282930); conditions: HepG2 AhR cis-factorial reporter transcription; actives raise or lower the signal
Chain of Aryl hydrocarbon receptor (Homo sapiens) (P35869 whole entry, looked up): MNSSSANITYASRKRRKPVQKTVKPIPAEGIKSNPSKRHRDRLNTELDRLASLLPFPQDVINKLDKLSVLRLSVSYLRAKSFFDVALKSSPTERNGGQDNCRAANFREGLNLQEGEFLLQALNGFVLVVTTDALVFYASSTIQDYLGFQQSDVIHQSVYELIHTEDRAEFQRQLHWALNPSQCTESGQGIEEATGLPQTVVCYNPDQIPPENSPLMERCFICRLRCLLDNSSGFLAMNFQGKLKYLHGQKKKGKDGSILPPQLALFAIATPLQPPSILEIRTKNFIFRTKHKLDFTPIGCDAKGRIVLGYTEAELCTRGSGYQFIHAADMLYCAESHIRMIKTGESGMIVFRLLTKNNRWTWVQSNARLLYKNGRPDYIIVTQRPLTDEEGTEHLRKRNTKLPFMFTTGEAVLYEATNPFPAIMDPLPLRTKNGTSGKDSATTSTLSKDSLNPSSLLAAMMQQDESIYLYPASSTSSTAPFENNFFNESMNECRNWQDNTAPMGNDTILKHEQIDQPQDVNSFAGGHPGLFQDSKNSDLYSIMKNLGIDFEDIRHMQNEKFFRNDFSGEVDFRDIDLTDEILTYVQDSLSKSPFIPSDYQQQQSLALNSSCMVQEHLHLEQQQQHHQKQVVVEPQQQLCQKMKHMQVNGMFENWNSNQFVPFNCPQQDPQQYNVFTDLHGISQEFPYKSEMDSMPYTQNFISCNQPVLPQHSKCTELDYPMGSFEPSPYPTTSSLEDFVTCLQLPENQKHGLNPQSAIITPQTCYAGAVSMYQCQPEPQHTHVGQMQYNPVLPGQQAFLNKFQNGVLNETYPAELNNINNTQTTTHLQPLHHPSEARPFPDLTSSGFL
Summary of the method: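 Following 24 h of chemical dosing, transfected HepG2 liver cells with cis-driven reporter units were lysed for RNA; reporter mRNA was quantified via RT-PCR and capillary electrophoresis, and responses fitted bidirectionally from DMSO.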

[5] = ATG_AP_1_CIS: Attagene CIS-FACTORIAL HepG2 Assay for human Activator Protein 1 (AP-1) (AID 2282931); conditions: HepG2 Attagene cis-factorial AP-1 reporter mRNA; actives raise or lower the signal
Summary of the method: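 Reporter transcripts were measured 24 h after dosing by RT-PCR and capillary electrophoresis of fluorescent fragments. Cells: HepG2 carrying transfected cis-regulated reporter constructs reading endogenous factor activity. Gain or loss fitted against DMSO.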

[6] = ATG_AP_2_CIS: Attagene CIS-FACTORIAL HepG2 Assay for human Activator Protein 2 (AP-2) (AID 2282932); conditions: HepG2 AP-2 cis-reporter, Attagene transcription factor profiling; actives raise or lower the signal
Summary of the method: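 Assay in transfected HepG2 with promoter-regulated reporters, 24 h incubation after dosing. Signal is reporter mRNA fluorescence (RT-PCR, capillary electrophoresis), analysed for both increases and decreases relative to DMSO controls.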

[7] = ATG_BRE_CIS: Attagene CIS-FACTORIAL HepG2 Assay for human Bone Morphogenetic Protein (BMP) Response Element (BRE) (AID 2282933); conditions: HepG2 BMP response element reporter, Attagene transcription factor profiling; actives raise or lower the signal
Summary of the method: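 Endogenous transcription factor activity at a BMP response element was monitored in transfected HepG2 cells 24 h after dosing. Fluorescent RT-PCR products were resolved by capillary electrophoresis, and activity was fitted in both directions versus DMSO.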

[8] = target: Transcription factor E2F1 (Homo sapiens) (UniProt Q01094); assay: ATG_E2F_CIS: Attagene CIS-FACTORIAL HepG2 Assay for human E2F Transcription Factor 1 (AID 2282935); conditions: HepG2 Attagene cis-reporter, E2F reporter RNA transcripts; actives raise or lower the signal
Chain of Transcription factor E2F1 (Homo sapiens) (Q01094 whole entry, looked up): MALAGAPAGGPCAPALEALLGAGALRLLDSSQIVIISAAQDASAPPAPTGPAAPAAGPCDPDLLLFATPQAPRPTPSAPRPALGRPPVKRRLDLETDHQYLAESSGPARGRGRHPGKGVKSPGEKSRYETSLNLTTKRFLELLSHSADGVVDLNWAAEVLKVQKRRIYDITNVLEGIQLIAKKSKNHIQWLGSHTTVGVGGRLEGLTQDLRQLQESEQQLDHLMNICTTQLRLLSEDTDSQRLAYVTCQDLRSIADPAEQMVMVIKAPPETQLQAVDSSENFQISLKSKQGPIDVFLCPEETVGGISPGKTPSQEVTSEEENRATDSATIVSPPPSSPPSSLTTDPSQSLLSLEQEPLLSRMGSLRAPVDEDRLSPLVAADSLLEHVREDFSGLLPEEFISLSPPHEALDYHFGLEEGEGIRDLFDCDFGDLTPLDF
Summary of the method: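 In this cis-factorial format, endogenous factor activity drives transfected reporters in HepG2; transcripts collected at 24 h are quantified by fluorescence after RT-PCR and capillary separation.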

[9] = ATG_E_Box_CIS: Attagene CIS-FACTORIAL HepG2 Assay for human Enhancer Box (E-box) (AID 2282936); conditions: HepG2 E-box cis-reporter transcription, actives raise or lower the signal
Summary of the method: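 Measured 24 h post-dosing in HepG2 cells transfected with multiple cis-regulated reporter units, signal being reporter mRNA induction detected by fluorescent RT-PCR with capillary electrophoresis; gain or loss fitted against DMSO.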

[10] = ATG_M_61_CIS: Attagene CIS-FACTORIAL HepG2 Assay for M61 Transcription Factor (Internal Marker) (AID 2282937); conditions: HepG2 Attagene CIS-FACTORIAL M61 internal marker reporter; actives raise or lower the signal
Summary of the method: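 Readout: fluorescent reporter mRNA fragments resolved by capillary electrophoresis after RT-PCR. Transiently transfected human HepG2 cells carried MRTU constructs reporting endogenous TF activity; 24 h chemical exposure; gain or loss of signal fitted relative to DMSO.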

[11] = ATG_EGR_CIS: Attagene CIS-FACTORIAL HepG2 Assay for human Early Growth Response 1 (EGR1) (AID 2282938); conditions: HepG2 Attagene CIS-FACTORIAL EGR reporter mRNA; actives raise or lower the signal
Summary of the method: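 Read-out: fluorescent reporter-mRNA fragments resolved by capillary electrophoresis after RT-PCR, 24 h post-dose in transiently transfected HepG2. Endogenous transcription-factor activity reported via cis-element-regulated reporter units; gain or loss fitted relative to DMSO.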

[12] = ATG_M_19_CIS: Attagene CIS-FACTORIAL HepG2 Assay for M19 Transcription Factor (Internal Marker) (AID 2282939); conditions: HepG2 Attagene CIS-FACTORIAL M19 internal marker reporter; actives raise or lower the signal
Summary of the method: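 Background-control endpoint from a multiplexed HepG2 reporter panel. Cells carrying cis-regulated reporter constructs are treated 24 h, then reporter transcripts are amplified, fluorescently labelled and sized by capillary electrophoresis. DMSO defines baseline.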

[13] = target: Hepatocyte nuclear factor 3-beta (Homo sapiens) (UniProt Q9Y261); assay: ATG_FoxA2_CIS: Attagene CIS-FACTORIAL HepG2 Assay for human Forkhead box A2 (FOXA2) (AID 2282942); conditions: HepG2 cis-reporter transcription factor activity, 24 h; actives raise or lower the signal
Chain of Hepatocyte nuclear factor 3-beta (Homo sapiens) (Q9Y261 whole entry, looked up): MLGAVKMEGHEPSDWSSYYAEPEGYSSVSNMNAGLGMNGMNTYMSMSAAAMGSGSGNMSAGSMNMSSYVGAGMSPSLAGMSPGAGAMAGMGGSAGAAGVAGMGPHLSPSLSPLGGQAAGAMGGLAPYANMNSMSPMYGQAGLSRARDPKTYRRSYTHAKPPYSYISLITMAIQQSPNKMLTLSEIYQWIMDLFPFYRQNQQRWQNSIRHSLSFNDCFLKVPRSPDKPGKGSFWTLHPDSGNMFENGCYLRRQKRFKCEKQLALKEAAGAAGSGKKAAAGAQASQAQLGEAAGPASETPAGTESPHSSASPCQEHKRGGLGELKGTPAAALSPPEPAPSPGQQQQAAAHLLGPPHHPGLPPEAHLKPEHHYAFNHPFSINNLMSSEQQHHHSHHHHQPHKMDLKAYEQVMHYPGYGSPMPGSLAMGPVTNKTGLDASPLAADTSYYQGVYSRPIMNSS
Summary of the method: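 Readout: fluorescent reporter transcripts resolved by capillary electrophoresis after RT-PCR. Transiently transfected HepG2, 24 h compound exposure, endogenous TF activity at cis promoter elements. Gain or loss of signal fitted relative to DMSO.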

[14] = ATG_FoxO_CIS: Attagene CIS-FACTORIAL HepG2 Assay for human Forkhead box O (FoxO) (AID 2282943); conditions: HepG2 Attagene cis-reporter, FoxO element, mRNA; actives raise or lower the signal
Summary of the method: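 24 h chemical exposure, HepG2 with transient cis-MRTU transfection. RNA extraction, oligo(dT) RT, reporter-specific PCR, primer-extension labelling, HpaI digestion, CE fragment analysis; bidirectional fit, DMSO baseline.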

[15] = ATG_GLI_CIS: Attagene CIS-FACTORIAL HepG2 Assay for human Zinc Finger Protein GLI1 (AID 2282945); conditions: HepG2, Attagene cis-factorial reporter mRNA, GLI element; actives raise or lower the signal
Summary of the method: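 HepG2 cells transiently transfected with cis-promoter multiplexed reporter units report endogenous transcription factor activity. After 24 h chemical exposure, reporter mRNA was quantified by RT-PCR, 6-FAM labelling, HpaI digestion and capillary electrophoresis, with bidirectional fitting against DMSO.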

[16] = target: Bile acid receptor (Homo sapiens) (UniProt Q96RI1); assay: ATG_IR1_CIS: Attagene CIS-FACTORIAL HepG2 Assay for human Nuclear Receptor Subfamily 1 Group H Member 4 (NR1H4), IR1 submotif (AID 2282946); conditions: IR1 reporter transcription, actives raise or lower the signal
Chain of Bile acid receptor (Homo sapiens) (Q96RI1 whole entry, looked up): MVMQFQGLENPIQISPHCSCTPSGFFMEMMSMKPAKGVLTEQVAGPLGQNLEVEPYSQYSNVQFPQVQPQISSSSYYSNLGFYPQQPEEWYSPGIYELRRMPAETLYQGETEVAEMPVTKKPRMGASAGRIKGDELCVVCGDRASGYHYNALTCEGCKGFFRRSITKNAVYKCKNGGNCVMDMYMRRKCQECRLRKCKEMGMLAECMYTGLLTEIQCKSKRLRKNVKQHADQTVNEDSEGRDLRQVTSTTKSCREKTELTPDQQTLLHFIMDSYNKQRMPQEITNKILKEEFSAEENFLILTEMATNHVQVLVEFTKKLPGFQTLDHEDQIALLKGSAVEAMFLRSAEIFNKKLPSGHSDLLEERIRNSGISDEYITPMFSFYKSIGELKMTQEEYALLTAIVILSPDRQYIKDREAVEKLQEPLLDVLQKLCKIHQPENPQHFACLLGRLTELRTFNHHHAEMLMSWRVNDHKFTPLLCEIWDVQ
Summary of the method: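 Readout: reporter transcript levels by RT-PCR with fluorescent capillary electrophoresis, from HepG2 cells transiently transfected with multiplexed cis-regulated reporters and dosed 24 h. Gain- or loss-of-signal fitted versus DMSO negative control.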

[17] = ATG_GATA_CIS: Attagene CIS-FACTORIAL HepG2 Assay for human GATA Binding Protein (AID 2282944); conditions: HepG2 GATA cis-element reporter, Attagene multiplex mRNA; actives raise or lower the signal
Summary of the method: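 Endogenous transcription factor activity was captured through cis-promoter-driven reporters in transfected HepG2 cells. After 24 h exposure, reporter transcripts were quantified by RT-PCR with fluorescent capillary electrophoresis, and responses fitted both directions against DMSO.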

[18] = target: Retinoic acid receptor alpha (Homo sapiens) (UniProt P10276); assay: ATG_DR5_RAR_CIS: Attagene CIS-FACTORIAL HepG2 Assay for human Retinoic Acid Receptor Alpha (RARE), DR5 submotif (AID 2282934); conditions: HepG2 Attagene cis-factorial RARE DR5 reporter, mRNA; actives raise or lower the signal
Chain of Retinoic acid receptor alpha (Homo sapiens) (P10276 whole entry, looked up): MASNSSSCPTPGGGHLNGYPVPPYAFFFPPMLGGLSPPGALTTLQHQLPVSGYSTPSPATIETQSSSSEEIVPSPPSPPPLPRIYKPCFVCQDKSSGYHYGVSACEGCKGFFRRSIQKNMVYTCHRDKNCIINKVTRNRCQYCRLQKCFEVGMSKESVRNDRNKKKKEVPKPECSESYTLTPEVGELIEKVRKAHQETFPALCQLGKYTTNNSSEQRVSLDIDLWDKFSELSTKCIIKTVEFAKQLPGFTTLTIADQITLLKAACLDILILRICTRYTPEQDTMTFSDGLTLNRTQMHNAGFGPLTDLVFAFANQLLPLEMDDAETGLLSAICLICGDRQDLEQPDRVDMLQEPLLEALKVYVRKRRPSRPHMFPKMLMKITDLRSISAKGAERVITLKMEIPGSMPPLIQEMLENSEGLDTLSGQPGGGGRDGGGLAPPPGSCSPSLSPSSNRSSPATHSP
Summary of the method: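 Transfected HepG2 reporter cells are exposed to chemicals for 24 h. Then RNA is extracted and the DR5 element reporter transcript is measured by RT-PCR and capillary electrophoresis, with bidirectional curve fitting relative to DMSO.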

[19] = ATG_ERE_CIS: Attagene CIS-FACTORIAL HepG2 Assay for Estrogen Response Element (ERE) (AID 2282940); conditions: HepG2 ERE cis-reporter, Attagene RNA transcript; actives raise or lower the signal
Summary of the method: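 Cells used were human hepatoma HepG2, transfected with multiple reporter transcription units under cis-regulatory promoters. Reporter mRNA, read 24 h post-dosing via fluorescent RT-PCR products on capillary electrophoresis, was fitted bidirectionally relative to DMSO.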

[20] = ATG_Ets_CIS: Attagene CIS-FACTORIAL HepG2 Assay for human Erythroblast Transformation Specific (ETS) (AID 2282941); conditions: HepG2 ETS cis-reporter transcription, actives raise or lower the signal
Summary of the method: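 Endogenous transcription factor activity read as reporter mRNA via RT-PCR and capillary electrophoresis, with gain or loss fitted bidirectionally against DMSO. Human HepG2 liver cells, transiently transfected CIS reporter constructs, 24 h exposure.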

Measured: AC50

CCSC(C)CC1CC(=O)C(C(CC)=NOC/C=C/Cl)=C(O)C1 (configuration not stated)
active: [4] 28.4 µM
not listed: [17] | [18] | [19] | [20]
inactive: all other assays above

Cl/C=C\C[N+]12CN3CN(CN(C3)C1)C2
active: [2] 170 µM | [3] 41.7 µM | [5] 181 µM | [7] 19.8 µM | [9] 76.9 µM | [16] 44.6 µM
not listed: [18] | [19] | [20]
inactive: all other assays above

CC(=O)C=C(C)C
not listed: [7] | [16]
inactive: all other assays above

CC(C)(c1ccccc1)c1ccc(O)c(C(C)(C)c2ccccc2)c1
active: [2] 14.9 µM | [5] 7.38 µM | [9] 16.9 µM | [11] 9.29 µM | [14] 15.2 µM | [16] 2.78 µM
not listed: [12] | [18] | [19]
inactive: all other assays above

C[C@H]1CCCC(=O)CCC/C=C/c2cc(O)cc(O)c2C(=O)O1
active: [2] 31.1 µM | [4] 22.5 µM | [7] 64.5 µM | [11] 10.2 µM | [19] 0.00291 µM | [14] 10.3 µM
not listed: [13] | [16] | [17] | [18] | [20]
inactive: all other assays above

CCC1(c2ccc(N)cc2)CCC(=O)NC1=O (configuration not stated)
not listed: [12] | [17] | [18]
inactive: all other assays above

CCOP(=S)(OCC)SCCS(=O)(=O)CC
not listed: [12] | [13] | [17] | [18]
inactive: all other assays above

Nc1ncc([N+](=O)[O-])s1
active: [4] 62 µM
not listed: [7] | [19]
inactive: all other assays above

N#Cc1ccccn1
not listed: [7] | [16] | [20]
inactive: all other assays above

ClC1(Cl)C2(Cl)C3(Cl)C4(Cl)C(Cl)(Cl)C5(Cl)C3(Cl)C1(Cl)C5(Cl)C24Cl (configuration not stated)
not listed: [12] | [13] | [18]
inactive: all other assays above

CC(C)C1CCC(Cc2ccc(Cl)cc2)C1(O)Cn1cncn1 (configuration not stated)
active: [3] 18.1 µM | [4] 3.08 µM | [5] 17.5 µM
not listed: [7] | [17] | [19]
inactive: all other assays above

O=[N+]([O-])c1c(Cl)c(Cl)cc(Cl)c1Cl
active: [2] 45.3 µM
not listed: [7] | [20]
inactive: all other assays above

Clc1nc(Cl)nc(Cl)n1
active: [4] 69 µM
not listed: [16] | [18] | [19]
inactive: all other assays above

NC(=O)O
not listed: [16] | [18] | [19]
inactive: all other assays above
